Screening results (PubChem)
OTUD3 block: inhibitors of human OTUD3 deubiquitinase | Q5T2D3 | purified OTUD3, Ub-rhodamine fluorescence, 2 h | inhibition, % at 25 µM | 47,000 compounds, 0.7% hits | AID 1645858
USP7 block: blocks human USP7 ubiquitin-rhodamine cleavage. Q93009. purified USP7, Ub-rhodamine cleavage fluorescence. inhibition, % at 20 µM. 47,000 compounds, 0.3% hits. AID 1645854
USP8 block: human USP8 deubiquitinase inhibition; inhibition, % at 20 µM; P40818; purified USP8, Ub-rhodamine cleavage fluorescence, 30 min; AID 1645853; 47,000 compounds, 4.2% hits
USP10 inh: inhibitors of human USP10 deubiquitinase | Q14694 | purified USP10, Ub-rhodamine fluorescence, 60 min | inhibition, % at 20 µM | 47,000 compounds, 1.1% hits
UCHL1 inh: inhibitors of human UCHL1 deubiquitinase. P09936. 47,000 compounds, 0.2% hits. purified UCHL1, Ub-rhodamine cleavage fluorescence. inhibition, % at 20 µM
Numbers stand for hits; 0 = inactive. This is a sample that favours compounds with a hit; in the whole collection about 4.9% have one here. No stated cut-off is given here; in the data, active means inhibition above about 30%; inactive means the rest.

SMILES	OTUD3 block	USP7 block	USP8 block	USP10 inh	UCHL1 inh
O=c1c2cc(Br)ccc2[nH]c(=S)n1Cc1cccnc1	0	0	87.8	31.7	0
COc1ccc(-c2nn(-c3ccccc3)c3[nH]c(=O)c(CNc4ccc5c(c4)OCCO5)cc23)cc1OC	0	31	78	0	0
CN(CC(=O)NCCC1=CCCCC1)c1nnc(N2CCCCC2=O)s1	0	0	0	0	0
O=C(CCCC(=O)c1ccccc1)Nc1ccc(O)cc1	0	0	34.8	0	0
COc1ccccc1C(=O)Nc1ccc(C)c(N2CCCC2=O)c1	0	0	0	0	0
Cc1cc(C(=O)N2CCN(c3ccnc(N4CCN(C(C)C)CC4)n3)CC2)n(C(C)(C)C)n1	0	0	0	0	0
Cc1nc(-c2ccccc2)sc1C(=O)Nc1ccc2c(c1)OCCO2	0	0	0	0	0
CC(C)=CCC[C@](C)(O)[C@H]1CC[C@]2(C)[C@@H]1CC[C@@H]1[C@@]3(C)CC[C@H](O)C(C)(C)[C@@H]3CC[C@]12C	0	0	0	0	0
Cc1cc(C(=O)NCc2cccc([C@@H]3NC(=O)N[C@H]4OCCC[C@H]43)c2)no1	0	0	0	0	0
COc1ccc(-n2ccc(=O)c(-c3nc(-c4ccc(F)cc4)no3)n2)cc1	0	0	85	0	0
O=C(Nc1ccc(F)cc1F)c1ccc(-n2nnc3cccnc32)cc1	0	0	0	0	0
O=C(Nc1ccc2c(c1)OCO2)C1CCN(C(=O)c2ccc3n[nH]nc3c2)CC1	0	0	36	0	0
O=C(NC(Cc1ccccc1)c1nc2ccccc2[nH]1)c1ccc(-n2cnnn2)cc1 (stereo not drawn)	0	0	43	0	0
CC(=O)c1cccc(NC(=O)COc2ncnc3sccc23)c1	0	0	39	0	0
O=C(NC1CCCCC1)c1ccc2c(c1)nnn2CCN1CCOCC1	0	0	0	0	0
Cc1ccc(-n2ccc(=O)c(-c3nc(-c4ccccc4F)no3)n2)cc1	0	0	0	0	0
CC(=O)Nc1ccc(S(=O)(=O)Nc2cc(-c3ccccc3)nn2C)cc1	0	0	0	0	0
CCOc1cc(N2CCOCC2)c(OCC)cc1NC(=O)COC(=O)c1ccc2ncsc2c1	0	0	0	0	0
COc1ccccc1OCCSc1nnc(-c2ccc3c(c2)OCCCO3)n1C	0	78	0	0	0
